Results published in PubChem BioAssay (Tox21).
Records with an inconclusive call do not appear. Active and inactive are the calls of the source. Calls follow the shape of the dose curve; as a rule, active = well fitted curve in the direction sought with a large enough effect in the repeat runs; inconclusive = weak or mixed curves; inactive = no such curve, though single readings can be large; an effect the other way counts as inactive or inconclusive.

Key:
[1] = A CellTox Green Cytotoxicity Assay to monitor cytotoxicity in HEK293 cells - 32 hour (AID 1224881); also: nearly all actives have a fitted effect of over 40% in size; also: potency is read from the fitted curve at half-maximal effect
How it was run: (§1)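 Cells (HEK293, 600/well) and dye reagent are dispensed together. After 5 h at 37 C, 23 nL compound is pinned in. Plates stay at 37 C for 40 h with fluorescence read at 0h, 8h, 16h, 24h, 32h and 40h.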

[2] = A CellTox Green Cytotoxicity Assay to monitor cytotoxicity in HepG2 cells - 0 hour (AID 1224882); also: nearly all actives have a fitted effect of over 35% in size
How it was run: (§2)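 Cells and non-lytic dye reagent are dispensed together (600 HepG2 cells/well) and incubated 5 h before DMSO compound transfer. Kinetic fluorescence is then recorded in the same wells during 40 h at 37 C.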

[3] = A CellTox Green Cytotoxicity Assay to monitor cytotoxicity in HepG2 cells - 32 hour (AID 1224883); also: nearly all actives have a fitted effect of over 50% in size; also: potency is read from the fitted curve at half-maximal effect
How it was run: as §2

[4] = A CellTox Green Cytotoxicity Assay to monitor cytotoxicity in HEK293 cells - 8 hour (AID 1224884); also: nearly all actives have a fitted effect of over 35% in size
How it was run: as §1

[5] = qHTS RealTime-Glo MT Cell Viability Assay in HepG2 cells - 16 hour (AID 1224885); also: nearly all actives have a fitted effect of over 50% in size; also: potency is read from the fitted curve at half-maximal effect
How it was run: (§3)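 Cell number in HepG2 cultures estimated from NanoLuc luminescence generated by metabolic reduction of a prosubstrate by living cells. The homogeneous, nonlytic format allowed repeated reads at 0, 8, 16, 24, 32 and 40 h of compound exposure.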

[6] = qHTS RealTime-Glo MT Cell Viability Assay in HEK293 cells - 24 hour (AID 1224886); also: nearly all actives have a fitted effect of over 50% in size; also: potency is read from the fitted curve at half-maximal effect
How it was run: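 Homogeneous bioluminescent viability format in HEK293 cells (600 cells/well). Following 5 h at 37 C/5% CO2, 23 nL compound was pintooled; the signal was measured repeatedly during 40 h incubation.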

[7] = qHTS RealTime-Glo MT Cell Viability Assay in HEK293 cells - 8 hour (AID 1224887); also: nearly all actives have a fitted effect of over 50% in size; also: potency is read from the fitted curve at half-maximal effect
How it was run: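 Real-time viability in HEK293: signal arises when living cells convert a prosubstrate for NanoLuc in the medium, so luminescence tracks viable cell number. Compound (23 nL, DMSO) added 5 h post-seeding; kinetic reads at 0–40 h, 37 C.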

[8] = A CellTox Green Cytotoxicity Assay to monitor cytotoxicity in HEK293 cells - 16 hour (AID 1224888); also: nearly all actives have a fitted effect of over 35% in size; also: potency is read from the fitted curve at half-maximal effect
How it was run: as §1

[9] = A CellTox Green Cytotoxicity Assay to monitor cytotoxicity in HepG2 cells - 8 hour (AID 1224890); also: nearly all actives have a fitted effect of over 45% in size; also: potency is read from the fitted curve at half-maximal effect
How it was run: as §2

[10] = qHTS RealTime-Glo MT Cell Viability Assay in HepG2 cells - 0 hour (AID 1224889); also: nearly all actives have a fitted effect of over 50% in size
How it was run: as §3

Measured: Potency

CC(C)CC#N
not listed: [10]
inactive: all other assays above

NC(=O)O
not listed: [10]
inactive: all other assays above

CCC(=O)c1ccccc1
not listed: [10]
inactive: all other assays above

O=C(Nc1ccccc1)c1ccccc1I
inactive: all assays above

C=C(C)[C@@H]1CC=C(C=O)CC1
not listed: [10]
inactive: all other assays above

CCOP(=O)(OCC)OP(=O)(OCC)OCC
not listed: [10]
inactive: all other assays above

CN(C)CCc1ccc(O)cc1
not listed: [10]
inactive: all other assays above

O=C1OC(c2ccc(O)c(S(=O)(=O)O)c2)(c2ccc(O)c(S(=O)(=O)O)c2)c2c(Br)c(Br)c(Br)c(Br)c21
not listed: [10]
inactive: all other assays above

CCCCN(CCCCO)N=O
not listed: [10]
inactive: all other assays above

CC(C)[N+](=O)[O-]
not listed: [10]
inactive: all other assays above

O=[N+]([O-])c1cccc(O)c1
inactive: all assays above

N#CC(CCc1ccc(Cl)cc1)(Cn1cncn1)c1ccccc1 (stereo unspecified)
inactive: [2] | [4]
active: [1] 54.9 µM | [3] 21.9 µM | [5] 27.5 µM | [6] 17.4 µM | [7] 21.9 µM | [9] 34.7 µM

CC(N)=S
inactive: all assays above

Clc1cccc(N2CCNCC2)c1
not listed: [10]
inactive: all other assays above

NC1=NC(=O)C(c2ccccc2)O1 (stereo unspecified)
inactive: all assays above

C[C@]12CC[C@H]3[C@@H](CC=C4C[C@@H](O)CC[C@@]43C)[C@@H]1CC[C@@H]2O
inactive: all assays above

CCOC(=O)C(c1c(O)c2ccccc2oc1=O)c1c(O)c2ccccc2oc1=O
not listed: [10]
inactive: all other assays above

Oc1c(Cl)cccc1Cl
not listed: [10]
inactive: all other assays above

CCCCOC(=O)[C@@H](C)Oc1ccc(Oc2ccc(C#N)cc2F)cc1
active: [6] 19.4 µM | [7] 12.2 µM
not listed: [10]
inactive: all other assays above

CC(C)NCC(O)c1ccc(N)c(C#N)c1 (stereo unspecified)
inactive: all assays above

CCCCOC(=O)c1ccccc1C(=O)O
inactive: all assays above

Clc1ccccc1N1CCNCC1
not listed: [10]
inactive: all other assays above

COC(=O)c1c(C(F)F)nc(C(F)(F)F)c(C2=NCCS2)c1CC(C)C
not listed: [10]
inactive: all other assays above

CCC(C)n1c(=O)[nH]c(C)c(Br)c1=O (stereo unspecified)
inactive: all assays above

O=[N+]([O-])c1cc(Cl)c(Cl)c(Cl)c1
active: [1] 21.7 µM | [8] 21.7 µM
not listed: [10]
inactive: all other assays above

COc1cc(OC)nc(NC(=O)NS(=O)(=O)c2ncccc2C(=O)N(C)C)n1
not listed: [10]
inactive: all other assays above

ClCCCN1CCN(c2cccc(Cl)c2)CC1
not listed: [10]
inactive: all other assays above

CCC#N
not listed: [10]
inactive: all other assays above

O=[N+]([O-])c1cccc2c([N+](=O)[O-])cccc12
active: [6] 49.2 µM
not listed: [10]
inactive: all other assays above

O=C(O)c1ccc2[nH]cc(CCCCN3CC=C(c4ccccc4)CC3)c2c1
not listed: [10]
inactive: all other assays above

CC1CCCCC1NC(=O)Nc1ccccc1 (stereo unspecified)
not listed: [7]
inactive: all other assays above

CCCCCCI
not listed: [10]
inactive: all other assays above

CC(C)(C)C(=O)C(Oc1ccc(Cl)cc1)n1cncn1 (stereo unspecified)
not listed: [6]
inactive: all other assays above

ClC(Br)Br
not listed: [5]
inactive: all other assays above

N#CCNCC#N
not listed: [5]
inactive: all other assays above

CCCCCCBr
not listed: [5] | [10]
inactive: all other assays above

N#Cc1c(Cl)cccc1Cl
not listed: [5]
inactive: all other assays above

OCCBr
not listed: [5]
inactive: all other assays above

CCOP(=S)(OCC)Oc1ncn(-c2ccccc2)n1
not listed: [5]
inactive: all other assays above

COC(=O)COc1ccc(Cl)cc1Cl
not listed: [5]
inactive: all other assays above
